Experiment [1] concerns the target Estrogen receptor beta (Homo sapiens) (UniProt Q92731). In words: qHTS assay to identify small molecule agonists of the estrogen receptor beta (ER-beta) signaling pathway (AID 1259377; active = well fitted activation curve with a large enough effect in the signal ratio in the repeat runs, not every such curve was filed as active; the % refers to the signal ratio). In short, it runs like this: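 qHTS in ER-beta-UAS-bla HEK293T cells: 6 hr settling, then 16 hr compound at 37C, then LiveBLAzer substrate 2 h at RT before fluorescence reading.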

Experiment [2] can be described thus: qHTS assay to identify small molecule agonists of the androgen receptor (AR) signaling pathway in the presence of an antagonist - cell viability counter screen (AID 1259379).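 Also: MDA-kb2 human breast cancer cells carrying an MMTV luciferase reporter; series mostly up to about 92 µM; nearly all actives have a fitted effect of over 25% in size.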 In short, it runs like this:
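In MDA-kb2 cells (human breast carcinoma, MMTV-luciferase), compounds at 15 concentrations plus 3.0uM nilutamide; 16 hr, 37C, 0% CO2; CellTiter-Fluor fluorescence read for viability.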

Experiment [3] can be described thus: qHTS assay to identify small molecule antagonists of the estrogen receptor beta (ER-beta) signaling pathway - cell viability counter screen (AID 1259382).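 Also: HEK293T cells carrying ER-beta-UAS-bla reporter stimulated with estradiol; series mostly up to about 92 µM; nearly all actives have a fitted effect of over 55% in size.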 The procedure, abridged: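 Tox21 10K library tested in qHTS format on ER-beta-bla HEK293T cells stimulated with 1nM E2; 16 hr treatment at 37C. Same-well CellTiter-Glo luminescence served as the cell viability measure.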

Experiment [4] is described as follows: qHTS assay to identify small molecule agonists of the estrogen receptor alpha (ER-alpha) signaling pathway in the presence of an antagonist - cell viability counter screen (AID 1259386).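 Also: series mostly up to about 92 µM; cells exposed to compounds for 22 h at 37 °C before the viability read; nearly all actives have a fitted effect of over 30% in size.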 The procedure, abridged:
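Fluorescent CellTiter-Fluor viability signal from VM7Luc4E2 cells, with the reagent added during the final hour of a 22hr compound exposure at 37C in the presence of 10.0nM ICI-182,780.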

For experiment [5], the target named is Progesterone receptor (Homo sapiens) (UniProt P06401). In words: qHTS assay to identify small molecule agonists of the progesterone receptor (PR) signaling pathway (AID 1346784; calls by dose curve; also: nearly all actives have a fitted effect of over 30% in size; also: potency is read from the fitted curve at half-maximal effect). In short, it runs like this:
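Fluorescence from LiveBLAzer B/G FRET substrate cleavage (2 hr, RT) reported PR activation in PR-UAS-bla HEK 293T cells treated 16 hr at 37C/5% CO2 with compounds; medium contained 2% charcoal-stripped FBS.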

For experiment [6] the target is unchanged. The experiment is described as follows: qHTS assay to identify small molecule antagonists of the progesterone receptor (PR) signaling pathway (AID 1346795; active = well fitted inhibition curve with a large enough effect in the signal ratio in the repeat runs, not every such curve was filed as active; the % refers to the signal ratio). The procedure, abridged:
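Fluorescence intensity measured 2 hr after adding beta-lactamase FRET substrate to PR-UAS-bla HEK293T cells that had been co-treated 16 hr with compound and 1 nM R5020 (final concentration) in 2% charcoal-stripped FBS.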

A short description of experiment [7]: qHTS assay to identify small molecule antagonists of the progesterone receptor (PR) signaling pathway - cell viability counter screen (AID 1346798). Also: series mostly up to about 92 µM; nearly all actives have a fitted effect of over 50% in size. The procedure, abridged: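 CellTiter-Glo luminescence; PR-UAS-bla HEK293T, 3,000 cells/well; compound + R5020, 16 hr, 37C/5% CO2; 30 min RT before read.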
Experiment [8] can be described thus: qHTS assay to identify small molecule agonists of the progesterone receptor (PR) signaling pathway - cell viability counter screen (AID 1346799; calls by dose curve; also: nearly all actives have a fitted effect of over 45% in size; also: potency is read from the fitted curve at half-maximal effect). In short, it runs like this:
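In parallel with the beta-lactamase readout, cytotoxicity toward PR-UAS-bla HEK293T cells was measured by CellTiter-Glo luminescence following 16 hr compound incubation in 2% charcoal-stripped FBS medium.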

A short description of experiment [9]: qHTS assay to identify small molecule antagonists of the TGF-beta/Smad signaling pathway - cell viability counter screen (AID 1346824). Also: nearly all actives have a fitted effect of over 50% in size. The procedure, abridged:
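Cytotoxicity counter-screen run in the same wells as the beta-lactamase Smad reporter read: CellTiter-Glo luminescence after 30 min at room temperature. HEK 293T SBE-bla cells had 5 hr compound exposure at 37 C with TGF-beta1 (0.25 ng/mL stock).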

Experiment [10] can be described thus: qHTS assay to identify small molecule agonists of the TGF-beta/Smad signaling pathway - cell viability counter screen (AID 1346829). Also: top concentration of the series differs between compounds; nearly all actives have a fitted effect of over 45% in size. In short, it runs like this:
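CellTiter-Glo luminescence readout; SBE-bla HEK 293T cells, overnight plating, compound 5 hr at 37 C/5% CO2, then bla substrate 2 hr RT, then CellTiter-Glo 30 min RT.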

Experiment [11] can be described thus: qHTS assay to identify small molecule agonists of the TGF-beta/Smad signaling pathway (AID 1346859; active = well fitted activation curve with a large enough effect in the signal ratio in the repeat runs, not every such curve was filed as active; the % refers to the signal ratio; also: series mostly up to about 77 µM). In short, it runs like this: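 After overnight seeding, SBE-bla HEK 293T cells are dosed with compounds in DMSO and kept 5 hr at 37 C, 5% CO2. LiveBLAzer-type FRET substrate is then applied for 2 hr at room temperature.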
Experiment [12] can be described thus: Human pregnane X receptor (PXR) small molecule agonists, qHTS cell viability counter screen (AID 1346977). Also: nearly all actives have a fitted effect of over 50% in size. In short, it runs like this:
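Viability counter screen: CellTiter-Fluor signal in PXR-Luc HepG2 cells, 24hr compound exposure, 37C, 5% CO2.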

The target of experiment [13] is Androgen receptor (Homo sapiens) (UniProt P10275). In words: qHTS assay to identify small molecule agonists of the androgen receptor (AR) signaling pathway in the presence of an antagonist (AID 1259381; calls by dose curve; also: nearly all actives have a fitted effect of over 15% in size; also: potency is read from the fitted curve at half-maximal effect). The procedure, abridged:
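Here, 15-concentration compound series were pin-transferred onto MDA-kb2 MMTV-luciferase cells already dosed with nilutamide (3.0uM final). After 16hr at 37C, ONE-Glo was added and luminescence read 30min later at room temperature.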

Experiment [14] can be described thus: qHTS assay to identify small molecule agonists or antagonists of the thyroid stimulating hormone receptor (TSHR) signaling pathway - wild type cell line counter screen (AID 1259384; calls by dose curve). The procedure, abridged: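 Counter screen in untransfected Hek293: compounds (15-point titration, triplicate) plus phosphodiesterase inhibitor Ro20-1724 added after 18 h plating; 30 min RT. Intracellular cAMP via competitive d2/cryptate immunoassay, 1 h incubation.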

Experiment [15] concerns the target Thyrotropin-releasing hormone receptor (Homo sapiens) (UniProt P34981). In words: qHTS assay to identify small molecule antagonists of the thyrotropin-releasing hormone receptor (TRHR) signaling pathway (AID 1346877; active = well fitted inhibition curve with a large enough effect in the repeat runs, not every such curve was filed as active; also: series mostly up to about 51 µM). In short, it runs like this:
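In this cell-based calcium flux format, HEK293 cells expressing TRHR received test compound for 5 min before the agonist TRH (1 nM final). Dye loading lasted 2 h at 37 °C.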

Experiment [16] has the same target. The experiment is described as follows: qHTS assay to identify small molecule agonists of the thyrotropin-releasing hormone receptor (TRHR) signaling pathway (AID 1346891; calls by dose curve; also: series mostly up to about 58 µM). In short, it runs like this: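 Compounds were tested as agonists at 15 concentrations, in triplicate, on TRHR-Hek293 cells; calcium-sensitive dye fluorescence was recorded for 3 min following addition.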

Experiment [17] is described as follows: qHTS assay to identify small molecule agonists of the estrogen receptor beta (ER-beta) signaling pathway - cell viability counter screen (AID 1259380). Also: nearly all actives have a fitted effect of over 30% in size. The procedure, abridged: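 Viability of ER-beta-UAS-bla HEK293T cells was determined by CellTiter-Glo luminescence following 16 hr treatment with test compounds at 37C.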
Experiment [18] concerns the target Thyrotropin receptor (Homo sapiens) (UniProt P16473). In words: qHTS assay to identify small molecule antagonists of the thyroid stimulating hormone receptor (TSHR) signaling pathway (AID 1259385; calls by dose curve; also: nearly all actives have a fitted effect of over 20% in size). The procedure, abridged: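 Antagonist mode: compound-treated TSHR-expressing HEK293 cells were stimulated with 1.5 ng/mL TSH (final) in presence of Ro20-1724 for 30 min at RT. HTRF cAMP detection after 1 h; each compound tested at 15 concentrations, triplicate.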

The target of experiment [19] is Estrogen receptor (Homo sapiens) (UniProt P03372). The experiment is described as follows: qHTS assay to identify small molecule agonists of the estrogen receptor alpha (ER-alpha) signaling pathway in the presence of an antagonist (AID 1259383; calls by dose curve; also: top concentration of the series differs between compounds; nearly all actives have a fitted effect of over 15% in size). The procedure, abridged: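 In VM7Luc4E2 cells, 4,000 per well, compounds at 15 concentrations were co-incubated 22hr at 37C with 10.0nM final ICI-182,780. Luminescence from the stably transfected 4×ERE-luciferase reporter was recorded 30min after ONE-Glo addition.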

Molecules are shown by their SMILES. Values without a mark were called inactive. Results filed as inconclusive are left out. Calls of active or inactive are those of the source. Unless noted, calls follow the shape of the dose curve; as a rule, active = well fitted curve in the direction sought with a large enough effect in the repeat runs; inconclusive = weak or mixed curves; inactive = no such curve, though single readings can be large; an effect the other way counts as inactive or inconclusive.

The values that follow come from PubChem BioAssay (Tox21).

Progesterone receptor (Homo sapiens), sequence (P06401 whole entry, looked up): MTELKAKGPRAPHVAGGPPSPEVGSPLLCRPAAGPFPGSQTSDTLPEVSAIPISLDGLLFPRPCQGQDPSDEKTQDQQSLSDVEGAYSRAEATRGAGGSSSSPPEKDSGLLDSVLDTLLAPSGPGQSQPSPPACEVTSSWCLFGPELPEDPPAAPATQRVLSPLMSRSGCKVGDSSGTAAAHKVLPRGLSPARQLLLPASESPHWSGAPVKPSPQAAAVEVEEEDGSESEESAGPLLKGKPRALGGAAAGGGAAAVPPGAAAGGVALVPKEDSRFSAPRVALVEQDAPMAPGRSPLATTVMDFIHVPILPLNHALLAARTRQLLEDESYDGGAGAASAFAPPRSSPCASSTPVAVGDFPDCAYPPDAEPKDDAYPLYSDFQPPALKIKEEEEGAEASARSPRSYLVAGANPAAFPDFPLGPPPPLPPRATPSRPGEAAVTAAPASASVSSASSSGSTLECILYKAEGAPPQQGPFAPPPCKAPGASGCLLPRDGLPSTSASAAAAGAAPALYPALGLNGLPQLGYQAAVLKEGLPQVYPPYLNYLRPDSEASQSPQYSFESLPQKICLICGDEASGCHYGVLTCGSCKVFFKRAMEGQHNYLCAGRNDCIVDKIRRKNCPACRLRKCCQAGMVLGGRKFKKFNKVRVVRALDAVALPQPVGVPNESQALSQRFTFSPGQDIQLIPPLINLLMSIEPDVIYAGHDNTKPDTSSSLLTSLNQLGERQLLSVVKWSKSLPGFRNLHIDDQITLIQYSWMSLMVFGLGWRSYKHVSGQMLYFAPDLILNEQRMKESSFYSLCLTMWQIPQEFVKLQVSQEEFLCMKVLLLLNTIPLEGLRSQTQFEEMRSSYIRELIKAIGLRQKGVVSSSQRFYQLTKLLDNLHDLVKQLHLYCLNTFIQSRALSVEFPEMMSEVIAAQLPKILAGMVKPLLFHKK
Thyrotropin-releasing hormone receptor (Homo sapiens), sequence (P34981 whole entry, looked up): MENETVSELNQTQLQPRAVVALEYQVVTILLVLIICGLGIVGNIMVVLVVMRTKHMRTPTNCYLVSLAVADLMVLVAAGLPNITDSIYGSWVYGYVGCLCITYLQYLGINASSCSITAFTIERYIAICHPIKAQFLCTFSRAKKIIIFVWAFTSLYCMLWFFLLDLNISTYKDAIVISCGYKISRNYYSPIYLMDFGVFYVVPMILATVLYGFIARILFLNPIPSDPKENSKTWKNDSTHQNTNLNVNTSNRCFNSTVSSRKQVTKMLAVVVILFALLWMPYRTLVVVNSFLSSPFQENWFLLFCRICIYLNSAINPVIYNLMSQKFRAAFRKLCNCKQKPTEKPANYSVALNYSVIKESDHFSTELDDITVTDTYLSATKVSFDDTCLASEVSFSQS
Thyrotropin receptor (Homo sapiens), sequence (P16473 whole entry, looked up): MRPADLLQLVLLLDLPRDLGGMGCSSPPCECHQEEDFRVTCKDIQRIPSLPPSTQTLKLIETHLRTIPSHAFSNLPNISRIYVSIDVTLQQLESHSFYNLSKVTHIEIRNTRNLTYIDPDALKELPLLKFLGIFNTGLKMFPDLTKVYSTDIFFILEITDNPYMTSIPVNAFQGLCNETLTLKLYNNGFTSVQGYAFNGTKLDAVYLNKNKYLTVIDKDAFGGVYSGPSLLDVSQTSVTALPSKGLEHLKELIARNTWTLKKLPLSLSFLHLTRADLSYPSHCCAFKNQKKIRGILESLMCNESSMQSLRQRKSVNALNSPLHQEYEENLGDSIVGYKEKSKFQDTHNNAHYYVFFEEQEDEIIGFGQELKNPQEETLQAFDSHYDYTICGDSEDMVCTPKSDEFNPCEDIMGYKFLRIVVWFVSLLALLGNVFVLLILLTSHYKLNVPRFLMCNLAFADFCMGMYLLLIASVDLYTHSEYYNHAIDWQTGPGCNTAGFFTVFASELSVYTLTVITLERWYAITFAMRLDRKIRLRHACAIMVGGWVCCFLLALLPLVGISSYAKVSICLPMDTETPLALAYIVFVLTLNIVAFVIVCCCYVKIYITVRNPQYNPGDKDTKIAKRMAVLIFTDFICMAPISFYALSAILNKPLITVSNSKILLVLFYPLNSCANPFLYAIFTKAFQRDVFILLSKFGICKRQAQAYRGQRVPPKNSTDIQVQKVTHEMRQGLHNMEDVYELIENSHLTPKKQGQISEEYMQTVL
Estrogen receptor beta (Homo sapiens), sequence (Q92731 whole entry, looked up): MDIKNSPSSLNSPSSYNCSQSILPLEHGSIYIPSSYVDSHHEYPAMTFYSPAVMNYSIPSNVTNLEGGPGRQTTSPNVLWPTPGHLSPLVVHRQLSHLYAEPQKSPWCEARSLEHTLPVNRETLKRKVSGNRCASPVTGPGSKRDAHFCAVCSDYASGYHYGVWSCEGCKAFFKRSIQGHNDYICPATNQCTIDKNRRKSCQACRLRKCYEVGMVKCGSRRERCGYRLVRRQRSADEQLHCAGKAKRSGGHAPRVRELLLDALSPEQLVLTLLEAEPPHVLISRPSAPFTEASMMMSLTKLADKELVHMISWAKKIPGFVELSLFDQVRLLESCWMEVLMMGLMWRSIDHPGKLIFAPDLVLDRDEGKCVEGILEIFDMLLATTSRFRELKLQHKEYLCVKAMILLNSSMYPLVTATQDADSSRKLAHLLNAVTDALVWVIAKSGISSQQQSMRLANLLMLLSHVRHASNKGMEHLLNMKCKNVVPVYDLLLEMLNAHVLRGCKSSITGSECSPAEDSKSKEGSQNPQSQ
Androgen receptor (Homo sapiens), sequence (P10275 whole entry, looked up): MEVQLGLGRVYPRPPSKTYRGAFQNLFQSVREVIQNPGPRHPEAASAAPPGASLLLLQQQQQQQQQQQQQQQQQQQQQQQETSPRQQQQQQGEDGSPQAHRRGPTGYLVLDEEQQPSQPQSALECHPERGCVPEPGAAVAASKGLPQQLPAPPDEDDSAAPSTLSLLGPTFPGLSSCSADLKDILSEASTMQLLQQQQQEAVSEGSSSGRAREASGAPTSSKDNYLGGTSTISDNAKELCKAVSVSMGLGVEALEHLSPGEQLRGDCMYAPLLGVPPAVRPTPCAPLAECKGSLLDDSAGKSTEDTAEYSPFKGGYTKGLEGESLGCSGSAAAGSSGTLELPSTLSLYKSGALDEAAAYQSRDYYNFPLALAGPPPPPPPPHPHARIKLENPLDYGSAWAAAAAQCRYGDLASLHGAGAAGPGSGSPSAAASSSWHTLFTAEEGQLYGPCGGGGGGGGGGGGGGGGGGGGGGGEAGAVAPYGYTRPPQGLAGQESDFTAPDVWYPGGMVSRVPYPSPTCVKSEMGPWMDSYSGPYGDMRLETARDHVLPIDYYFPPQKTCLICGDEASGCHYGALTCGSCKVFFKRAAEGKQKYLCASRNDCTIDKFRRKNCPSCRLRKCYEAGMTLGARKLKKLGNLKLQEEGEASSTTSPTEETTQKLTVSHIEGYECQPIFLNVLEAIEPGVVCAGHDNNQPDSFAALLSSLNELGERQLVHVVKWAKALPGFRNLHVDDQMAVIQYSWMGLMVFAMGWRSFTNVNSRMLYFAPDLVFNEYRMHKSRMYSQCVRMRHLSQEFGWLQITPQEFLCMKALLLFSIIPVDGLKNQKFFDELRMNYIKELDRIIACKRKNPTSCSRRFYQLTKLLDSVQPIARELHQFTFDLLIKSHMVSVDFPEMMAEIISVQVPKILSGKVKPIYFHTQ
Estrogen receptor (Homo sapiens), sequence (P03372 whole entry, looked up): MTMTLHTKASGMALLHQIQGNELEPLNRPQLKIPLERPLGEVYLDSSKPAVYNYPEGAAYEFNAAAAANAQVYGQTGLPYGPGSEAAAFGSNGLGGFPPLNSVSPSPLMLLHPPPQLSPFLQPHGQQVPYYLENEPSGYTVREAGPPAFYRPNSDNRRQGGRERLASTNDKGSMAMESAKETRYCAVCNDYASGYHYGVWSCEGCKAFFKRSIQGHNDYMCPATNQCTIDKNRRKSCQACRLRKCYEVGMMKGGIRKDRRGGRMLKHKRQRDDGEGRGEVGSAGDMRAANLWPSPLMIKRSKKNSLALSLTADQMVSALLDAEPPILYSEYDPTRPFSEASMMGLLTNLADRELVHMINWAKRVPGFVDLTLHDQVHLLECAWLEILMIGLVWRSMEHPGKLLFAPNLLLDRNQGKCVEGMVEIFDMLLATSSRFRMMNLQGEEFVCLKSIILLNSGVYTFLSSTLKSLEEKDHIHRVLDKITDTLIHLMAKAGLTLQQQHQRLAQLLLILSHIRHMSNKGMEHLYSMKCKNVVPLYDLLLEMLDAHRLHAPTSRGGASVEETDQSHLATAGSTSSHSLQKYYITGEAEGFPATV

Take `CCC(C)(CN(C)C)OC(=O)c1ccccc1` (configuration not stated): the Potency entry in [1], in experiment [2], in experiment [4], in experiment [5], in experiment [6] and in experiment [7] was “inactive” each time. Also, the Potency entry in experiment [8] and in experiment [12] was “inactive” in each case. The molecule was classed as inactive in experiment [3], in experiment [9], in experiment [10] and in [11].

For `CCN(Cc1ccccc1)c1ccccc1`, the Potency result in experiment [1], in [13], in [4], in experiment [6], in experiment [16] and in experiment [12] was “inactive” in each case. For the same molecule, the outcome in [3], in [14], in experiment [9], in experiment [10], in experiment [11] and in [15] was inactive. Also, in experiment [8], the Potency was 67800 nM (active).

As for `O=C1CCCCCCCCCCCCCCO1`, the Potency entry in experiment [1], in [2], in experiment [17], in experiment [4], in experiment [5] and in experiment [6] was “inactive” throughout. Further, the Potency entry in [7], in experiment [8], in [16] and in [12] was “inactive” in each case. For the same molecule, the molecule was classed as inactive in experiment [3], in experiment [14], in experiment [9], in [11] and in experiment [15].

`CCC(C(=O)NC(=O)NC(C)=O)c1ccccc1` (configuration not stated): the Potency result in experiment [1], in experiment [2], in [17], in experiment [5], in [6] and in [8] was “inactive” each time. For the same molecule, the Potency result in experiment [16] and in experiment [12] was “inactive” in each case. For the same molecule, the outcome in experiment [3], in [18], in [9], in [10], in experiment [11] and in experiment [15] was inactive.

As for `C[N+]1(C)[C@@H]2CC(OC(=O)[C@H](CO)c3ccccc3)C[C@H]1[C@@H]1O[C@@H]12` (some centres not stated), the Potency result in experiment [2], in experiment [17], in experiment [4], in experiment [5], in experiment [6] and in experiment [7] was “inactive” in each case. For the same molecule, the Potency entry in [8], in experiment [16] and in experiment [12] was “inactive” throughout. The molecule was classed as inactive in experiment [3], in [19], in experiment [14], in experiment [18], in experiment [9] and in [10]. Also, the molecule was classed as inactive in experiment [11] and in experiment [15].

Take `CCCCc1nc(Cl)c(CO)n1Cc1ccc(-c2ccccc2-c2nn[nH]n2)cc1`: the Potency result in experiment [1], in experiment [2], in experiment [17], in [4], in [5] and in experiment [6] was “inactive” in each case. Further, the Potency entry in experiment [8] and in experiment [12] was “inactive” each time. Further, the molecule was called inactive in experiment [3], in experiment [9], in experiment [10] and in experiment [11].

Regarding `CCCC(=O)O[C@]1(C(=O)CC)CC[C@H]2[C@@H]3CCC4=CC(=O)CC[C@]4(C)[C@H]3[C@@H](O)C[C@@]21C`, the Potency result in experiment [1], in experiment [2], in experiment [4], in experiment [7], in experiment [8] and in experiment [16] was “inactive” in each case. For the same molecule, the Potency entry in [12] was “inactive”. Further, the Potency in [13] is 13.3 nM (active); in experiment [5], 7.5 nM (active). In addition, the call in experiment [3], in experiment [9], in [10], in [11] and in experiment [15] was inactive.

Turning to `CC(=O)Nc1ccc(OCC(O)CNC(C)C)cc1` (configuration not stated), the Potency result in experiment [1], in [2], in [17], in [4], in [5] and in experiment [6] was “inactive” each time. Also, the Potency result in experiment [8], in experiment [16] and in experiment [12] was “inactive” each time. The call in experiment [3], in [18], in experiment [9], in experiment [10], in experiment [11] and in experiment [15] was inactive.

Take `CCOC(=O)COC(=O)c1ccccc1C(=O)OCC`: the Potency result in [1], in experiment [2], in experiment [4], in experiment [5], in experiment [6] and in experiment [7] was “inactive” throughout. Also, the Potency entry in experiment [8], in experiment [16] and in [12] was “inactive” in each case. For the same molecule, the call in experiment [3], in [19], in experiment [18], in experiment [9], in experiment [10] and in [15] was inactive.
